{
  "source": "PubChem BioAssay (NCATS)",
  "note": "Records with an inconclusive call do not appear. Values without a mark were called inactive. Unless noted, calls follow the shape of the full dose curve.",
  "data": [
    {"experiment": "Primary qHTS for small molecule stabilizers of the endoplasmic reticulum resident proteome: Secreted ER Calcium Modulated Protein (SERCaMP) assay (AID 1508630; active = well fitted inhibition curve with a large enough effect; also: % is scaled to controls: 0 for no effect and ±100 for the full control effect)", "details": "SH-SY5Y GLuc-SERCaMP (Gaussia luciferase released on ER calcium loss) secretion, thapsigargin, luminescence; series mostly up to 38.4 µM; activity change, negative = inhibition: at the top concentration", "outline": "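The SH-SY5Y reporter protocol was run at 3 concentrations up to 38.3 uM (primary) or 11 concentrations (follow-up): 16 h compound, 100 nM thapsigargin for 4 h, then extracellular luciferase luminescence.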", "values": [
      {"smiles": "ClCCCN1CCN(c2cccc(Cl)c2)CC1", "activity change, negative = inhibition": "36.2%"},
      {"smiles": "CCOC(=O)NC(C)(C)Cc1ccc(Cl)cc1", "activity change, negative = inhibition": "-14.6%"},
      {"smiles": "COc1cc(CC(C)N)cc2c1OCO2", "note": "(stereo not given)", "activity change, negative = inhibition": "5.17% [at 76.3 µM]"},
      {"smiles": "c1ccc2nc(N3CCNCC3)ccc2c1", "activity change, negative = inhibition": "-16.2%"},
      {"smiles": "O=C(O)Cc1ccccc1", "activity change, negative = inhibition": "45.7%"},
      {"smiles": "CC(C)(O)C(Cl)(Cl)Cl", "activity change, negative = inhibition": "-29.6%"},
      {"smiles": "C[C@@H]1O[C@@H](O[C@@H]2C=C3CC[C@@H]4[C@H](CC[C@]5(C)[C@@H](c6ccc(=O)oc6)CC[C@]45O)[C@@]3(C)CC2)[C@H](O)[C@H](O)[C@H]1O", "activity change, negative = inhibition": "41.3%"},
      {"smiles": "CN1C(=O)CN=C(c2ccccc2)c2cc(Cl)ccc21", "activity change, negative = inhibition": "17.2%"},
      {"smiles": "COc1cc(C[C@@H](C)N)c(OC)cc1C", "activity change, negative = inhibition": "-13.5% [at 76.3 µM]"},
      {"smiles": "O=C(CCCCl)c1ccc(F)cc1", "activity change, negative = inhibition": "-16%"},
      {"smiles": "O=C(CBr)Nc1ccc(Cl)cc1C(=O)c1ccccc1F", "activity change, negative = inhibition": "-26.3%"},
      {"smiles": "C[C@H](N)[C@H](O)c1ccc(O)c(O)c1", "activity change, negative = inhibition": "-37.5%"}
    ]},
    {"experiment": "A High-Content qHTS Against Drug Library for the Identification of Small Molecules that Inhibit DYT1 Early Onset Primary Dystonia-Associated Cell Pathology (AID 1645839)", "details": "HEK293 Flp-In EGFP-delE TorsinA, punctate imaging, 48 h; series mostly up to 46.1 µM; % pathology change, negative = correction: at the top concentration", "outline": "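Induced EGFP-delE TorsinA cells are imaged after 48 h of compound treatment. Punctate fusion-protein distribution gives the %pathology value, while nuclei counts flag toxicity. Wild-type EGFP-hTOR1A cells define the normal pattern.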", "values": [
      {"smiles": "COc1ccc2c(C(=O)c3ccc(Cl)cc3)c(C)n(CC(=O)O)c2c1", "% pathology change, negative = correction": "3.68%"},
      {"smiles": "CC(C(O)c1ccccc1)N(C)C/C=C/c1ccccc1", "note": "(stereo not given)", "% pathology change, negative = correction": "-0.0781%"},
      {"smiles": "CCNc1nc(Cl)nc(NCC)n1", "% pathology change, negative = correction": "6.9%"},
      {"smiles": "COc1cc(N)c(Cl)cc1C(=O)NC1CN2CCC1CC2", "note": "(stereo not given)", "% pathology change, negative = correction": "-0.605%"},
      {"smiles": "COc1cc(C[C@@H](C)N)c(OC)cc1Br", "% pathology change, negative = correction": "-0.278% [at 104 µM]"},
      {"smiles": "CCN(CC)C(C)C(=O)c1ccccc1", "note": "(stereo not given)", "% pathology change, negative = correction": "18.6%"},
      {"smiles": "CC(C)C(Br)C(=O)NC(N)=O", "note": "(stereo not given)", "% pathology change, negative = correction": "2.83%"},
      {"smiles": "CC1=C2[C@H]3OC(=O)[C@@H](C)[C@@H]3CC[C@@]2(C)C=CC1=O", "% pathology change, negative = correction": "1.94%"},
      {"smiles": "CN1C(=O)CN=C(c2ccccc2)c2cc([N+](=O)[O-])ccc21", "% pathology change, negative = correction": "6.85%"},
      {"smiles": "CNC(=O)NC(O)C(Cl)(Cl)Cl", "note": "(stereo not given)", "% pathology change, negative = correction": "9.99%"},
      {"smiles": "CC(C)=C[C@@H]1[C@@H](C(=O)OCc2coc(Cc3ccccc3)c2)C1(C)C", "% pathology change, negative = correction": "0.378%"},
      {"smiles": "CC(Cc1ccccc1)NCc1ccccc1Cl", "note": "(stereo not given)", "% pathology change, negative = correction": "-22%"},
      {"smiles": "COP(=O)(OC)OC=C(Cl)Cl", "% pathology change, negative = correction": "7.19%"},
      {"smiles": "CC1N=C(N)OC1c1ccccc1", "note": "(stereo not given)", "% pathology change, negative = correction": "-4.13% [at 91.7 µM]"},
      {"smiles": "COc1ccc(OC)c(CC(C)N)c1", "note": "(stereo not given)", "% pathology change, negative = correction": "-12.1% [at 104 µM]"},
      {"smiles": "ClC1=C(Cl)C2(Cl)C(CBr)CC1(Cl)C2(Cl)Cl", "note": "(stereo not given)", "% pathology change, negative = correction": "5.47%"},
      {"smiles": "O=C(NC(=O)c1c(F)cccc1F)Nc1cc(Cl)c(OC(F)(F)C(F)C(F)(F)F)cc1Cl", "note": "(stereo not given)", "% pathology change, negative = correction": "-6.16%"},
      {"smiles": "ClCCCN1CCN(c2cccc(Cl)c2)CC1", "% pathology change, negative = correction": "0.933%"},
      {"smiles": "CCOC(=O)NC(C)(C)Cc1ccc(Cl)cc1", "% pathology change, negative = correction": "5.84%"},
      {"smiles": "CC(C)=CCN1CC[C@@]2(C)c3cc(O)ccc3C[C@@H]1[C@@H]2C", "% pathology change, negative = correction": "2.25% [at 91.7 µM]"},
      {"smiles": "COc1cc(CC(C)N)cc2c1OCO2", "note": "(stereo not given)", "% pathology change, negative = correction": "2.1% [at 104 µM]"},
      {"smiles": "c1ccc2nc(N3CCNCC3)ccc2c1", "% pathology change, negative = correction": "-7.25%"},
      {"smiles": "O=C(O)Cc1ccccc1", "% pathology change, negative = correction": "1.86%"},
      {"smiles": "CCC(=O)OC1(c2ccccc2)CCN(C)CC1", "% pathology change, negative = correction": "-0.778% [at 104 µM]"},
      {"smiles": "CC(C)(O)C(Cl)(Cl)Cl", "% pathology change, negative = correction": "-1.66%"},
      {"smiles": "C[C@@H]1O[C@@H](O[C@@H]2C=C3CC[C@@H]4[C@H](CC[C@]5(C)[C@@H](c6ccc(=O)oc6)CC[C@]45O)[C@@]3(C)CC2)[C@H](O)[C@H](O)[C@H]1O", "% pathology change, negative = correction": "-88.4%"},
      {"smiles": "CN1C(=O)CN=C(c2ccccc2)c2cc(Cl)ccc21", "% pathology change, negative = correction": "2.65%"},
      {"smiles": "COc1cc(C[C@@H](C)N)c(OC)cc1C", "% pathology change, negative = correction": "-10.2% [at 104 µM]"},
      {"smiles": "CN1CCc2cc(Cl)c(O)cc2[C@H]2c3ccccc3CC[C@@H]21", "% pathology change, negative = correction": "0.274%"},
      {"smiles": "Cc1cccc(Cc2cnc[nH]2)c1C", "% pathology change, negative = correction": "3.81%"},
      {"smiles": "O=C(CCCCl)c1ccc(F)cc1", "% pathology change, negative = correction": "3.52%"},
      {"smiles": "O=C(CBr)Nc1ccc(Cl)cc1C(=O)c1ccccc1F", "% pathology change, negative = correction": "-10.3%"},
      {"smiles": "C[C@H](N)[C@H](O)c1ccc(O)c(O)c1", "% pathology change, negative = correction": "1.02%"}
    ]}
  ]
}
